In the library only some 1.3% were active in any assay of this set; here they are far more common.
TRPML1 agonist – human mucolipin-1 channel agonism; 0.12% of 410,000 active; AID 624414; activation, % (concentration not given with the values); Q9GZU1; TRPML1-expressing cells, Ca2+ dye fluorescence, FDSS; in the data active = activation above about 50%; inconclusive = mostly about 30% to 49%
Target sequence (Q9GZU1 whole entry, looked up): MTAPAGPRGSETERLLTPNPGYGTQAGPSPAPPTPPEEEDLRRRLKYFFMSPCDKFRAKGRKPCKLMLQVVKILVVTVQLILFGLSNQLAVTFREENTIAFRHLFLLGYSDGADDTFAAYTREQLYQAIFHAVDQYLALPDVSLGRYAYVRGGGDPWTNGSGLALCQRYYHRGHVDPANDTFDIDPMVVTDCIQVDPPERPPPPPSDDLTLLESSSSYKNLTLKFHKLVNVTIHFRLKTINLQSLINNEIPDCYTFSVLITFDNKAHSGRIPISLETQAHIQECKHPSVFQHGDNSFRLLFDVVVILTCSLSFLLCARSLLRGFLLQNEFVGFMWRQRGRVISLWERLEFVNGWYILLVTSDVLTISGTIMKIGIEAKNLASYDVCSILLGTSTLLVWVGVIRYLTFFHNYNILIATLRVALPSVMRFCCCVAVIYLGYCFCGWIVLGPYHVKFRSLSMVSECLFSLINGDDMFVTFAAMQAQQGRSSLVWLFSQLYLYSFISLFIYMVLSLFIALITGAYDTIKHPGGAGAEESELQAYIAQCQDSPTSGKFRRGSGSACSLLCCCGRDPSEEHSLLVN
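Tetracycline-induced TRPML1-DL cells are seeded and incubated overnight before loading with a no-wash Ca2+ dye and quencher. Agonist activity is taken from the 110 s fluorescence read following compound pin-transfer on an FDSS, before EC80 54-4 challenge.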
ALOX12 inh – blocks human arachidonate 12S-lipoxygenase | P18054 | purified 12hLO, xylenol orange hydroperoxide absorbance | Potency, µM (doses to about 108 µM), actives largely listed as inhibitors | 1.1% of 580,000 active
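Hydroperoxide product was detected by ferrous iron/xylenol orange as the 573 to 405 nm absorbance ratio. Arachidonic acid at 40 uM (final) was turned over for 30 min at room temperature by 150 nM human 12hLO, pH 7.0 Hepes buffer, after 15 min compound preincubation.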
TRPML1 blocker – inhibitors of human TRPML1 channel; Q9GZU1; TRPML1-inducible cells, Ca2+ dye fluorescence, FDSS; hits give low values; inhibition of EC80 agonist-evoked calcium signal; activity change, negative = inhibition, % (concentration not given with the values); 0.02% of 390,000 active; AID 624415; in the data active = activity change below about -50%; inconclusive = between about -30% and that limit;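 note: stimulus is agonist 54-4 at its EC80 concentration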
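TRPML1-DL cells, Tet-induced overnight (~16 h, 37 °C) at 1,500 cells/well, were loaded with Ca8 no-wash dye plus quencher for 45-90 min at room temperature. Compounds were pinned during FDSS kinetic reading; agonist 54-4 at EC80 (4 uM final) then added.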
Glioma ERSR ind – inducers of ER stress response in human glioma cells | U87-MG GRP78 promoter luciferase reporter, 16 h | Potency, µM, most hits filed as activators | 0.02% of 420,000 active | AID 602332; note: series mostly up to about 76 µM; nearly all actives have a fitted effect of over 35% in size
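ERSR induction read as luciferase luminescence (Bright-Glo, 10 min at room temperature) in stably transfected human U87-MG glioma cells exposed to compounds for 16 h, using GRP78 as sensor.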
Vif-APOBEC3F blk – inhibitors of Vif-A3F interaction; 0.2% of 390,000 active; Potency, µM (titrated, usually from 46.1 µM); HeLa A3F-eYFP + Vif (tagged APOBEC3F with the HIV-1 protein that degrades it), YFP fluorescence increase; AID 602313; note: nearly all actives have a fitted effect of over 65% in size
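Fluorescence increase (Ex 488/Em 500-530) after overnight compound treatment at 37 deg C flags inhibition of Vif-driven A3F-eYFP loss in stable HeLa A3F-eYFP/Vif cells seeded overnight beforehand.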
Vif-APOBEC3G blk – Vif-A3G binding inhibition | Q9HC16 | HeLa A3G-eYFP + Vif (tagged APOBEC3G with the HIV-1 protein that degrades it), YFP fluorescence, overnight | Potency, µM (top dose mostly 46.1 µM), most hits filed as inhibitors | 0.076% of 410,000 active; note: nearly all actives have a fitted effect of over 60% in size
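HeLa cells stably expressing Vif and C-terminally eYFP-tagged A3G, seeded overnight at 37 deg C, then exposed to compound by pintool overnight at 37 deg C. Rise in yellow fluorescence (Ex 488/Em 500-530, Acumen) marks blocked Vif-driven A3G degradation.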
Numbers stand for hits; i = inactive; ? = inconclusive; nt = no result shown. Unless noted, calls come from the whole dose curve; as a rule, active = well fitted curve in the direction sought with a large enough effect; inconclusive = small, poorly fitted or top-dose-only effect, or another doubt; inactive = no such curve, though single readings can be large; an effect the other way counts as inactive or inconclusive.

SMILES	TRPML1 agonist	ALOX12 inh	TRPML1 blocker	Glioma ERSR ind	Vif-APOBEC3F blk	Vif-APOBEC3G blk
CC(=O)Nc1ccc(-c2csc(Nc3ccc(Br)cc3)n2)cc1	nt	i	nt	nt	nt	nt
Fc1cccc(Cc2c(-c3ccco3)nc3c4ccccc4ccn23)c1	i	i	nt	i	nt	i
CC(=O)NCCNS(=O)(=O)CCC(=O)O	nt	i	nt	nt	nt	nt
CCSc1ccccc1C(=O)Nc1ccc([N+](=O)[O-])cc1OC	i	40µM	i	i	i	i
CCCCCCCOc1ccc(-c2ccc(C(=O)O)cc2)cc1	nt	i	nt	nt	nt	nt
COc1cc(OC)cc(C(=O)N/N=C(\C)CC(=O)Nc2ccccn2)c1	i	i	i	i	i	3.55µM
O=C(NC1CCCCC1)C(c1cccc2ccccc12)n1c(=O)c(-c2ccco2)nc2ccccc21 (stereo not drawn)	nt	17.8µM	nt	nt	nt	nt
CC(=O)C1=C(C)N(Cc2ccc(Br)cc2)C(=S)NC1c1cccc(F)c1 (stereo not drawn)	nt	45µM	nt	nt	nt	nt
Cc1c(-c2cccc3ccccc23)c(=O)oc2ccc(Br)cc12	nt	i	nt	nt	nt	nt
C(=C\c1ccco1)/c1ccc2ccccc2n1	i	40µM	i	i	i	?
O=c1c2ccccc2c(-c2ccccc2)nn1-c1cc(N2CCNCC2)ccc1[N+](=O)[O-]	nt	i	nt	nt	nt	nt
CCN(CC)c1ccc2cc(-c3nc4ccccc4[nH]3)c(=O)oc2c1	96.6	nt	?	i	i	?
Cc1ccc2[nH]c(O)c(N=Nc3ccccc3[N+](=O)[O-])c2c1	i	i	i	i	i	i
Oc1ccc2ccccc2c1CNc1ccc(Br)cc1	i	3.55µM	i	i	i	i
CCNc1nc(NCc2ccco2)c2ccccc2n1	72	nt	nt	i	nt	i
CC1=NOC(=O)/C1=C\c1ccc(-c2ccccc2Br)o1	i	5.62µM	i	i	i	i
S=c1[nH]nc(-c2ccncc2)n1/N=C/C=C/c1ccco1	i	?	i	i	i	i
CCn1cc(C(=O)NC(=S)Nc2ccccc2[N+](=O)[O-])cn1	i	?	i	i	i	i
Cc1nn(C)c(=O)c(-c2nc(-c3ccc(N(C)S(C)(=O)=O)cc3)cs2)c1C	nt	i	nt	nt	nt	nt
COc1cc(/C=C2\C(=O)ON=C2c2ccccc2)cc(Cl)c1O	i	?	i	i	i	i
CCOC(=O)C1CCN(Cc2cc(=O)oc3ccc(Cl)cc23)CC1	nt	i	nt	nt	nt	nt
NC(=O)NC(=O)COC(=O)c1cccc(Br)c1	nt	i	nt	nt	nt	nt
COc1cc(-c2nn3c(C4CCCCC4)nnc3s2)cc(OC)c1OC	i	25µM	i	i	nt	i
Cc1ccc(S(=O)(=O)c2nc(-c3ccccc3)oc2NCCCN2CCOCC2)cc1	i	i	i	i	i	i
CC1C/C(=N/Nc2nc3ccccc3[nH]2)CC(C)(C)C1 (stereo not drawn)	i	?	i	i	i	i
SMILES	TRPML1 agonist	ALOX12 inh	TRPML1 blocker	Glioma ERSR ind	Vif-APOBEC3F blk	Vif-APOBEC3G blk
Cc1cccc(-c2n[nH]c(=S)n2/N=C/C=C/c2ccco2)c1	i	25.1µM	i	i	i	i
CCOC(=O)c1c(NC(=O)c2ccc(S(=O)(=O)N3CCC(C)CC3)cc2)sc2c1CCN(C)C2	?	?	i	i	10µM	?
COc1cc(/C=C2\SC(=Nc3ccccc3)NC2=O)cc(Cl)c1O	76.9	?	i	i	?	?
CCCCCCCCC(=O)c1c(OC)oc(C=O)cc1=O	i	7.08µM	i	i	?	i
Cc1ccc2c(C)c(C(=O)Nc3nonc3-c3cccs3)oc2c1C	nt	i	nt	nt	nt	nt
CC(C)CCN(C(=O)CN(C)c1ccccc1)c1c(N)n(Cc2ccccc2)c(=O)[nH]c1=O	nt	i	nt	nt	nt	nt
O=C1NC(=O)/C(=C/c2ccc(-c3cc(C(=O)O)ccc3Cl)o2)S1	i	?	i	i	i	i
CC(=O)c1ccccc1NC(C(=O)Nc1ccc2c(c1)OCCO2)c1cccs1 (stereo not drawn)	nt	i	nt	nt	nt	nt
CCOC(=O)c1cnc(-n2nc(C)cc2C)nc1Nc1ccc(OC)cc1	i	?	i	i	i	i
CCc1nc2ccc(C(=O)Nc3cccc(C)n3)cc2nc1CC	nt	i	nt	nt	nt	nt
S=c1[nH]nc(-c2ccccc2)n1CC1CCCO1 (stereo not drawn)	i	?	i	i	i	i
CCCCc1ccc(Nc2nnc(SCC(=O)NCC)s2)cc1	nt	i	nt	nt	nt	nt
CCCCn1c(=S)[nH]c2c(=O)n(C)c(=O)n(C)c21	i	44.7µM	i	i	i	i
O=C(CSc1nc2ccccc2o1)OCC(=O)N1CCCC1	nt	i	nt	nt	nt	nt
O=C(Nc1cccc(C(F)(F)F)c1)c1cccc(NC(=O)c2ccc[n+]([O-])c2)c1	nt	i	nt	nt	nt	nt
Cc1oc(-c2ccccc2)nc1CC(=O)Nc1ccc(Cl)cc1Cl	nt	7.9µM	nt	nt	nt	nt
N#C/C(=C\c1ccc(N2CCCCC2)o1)C(=O)Nc1cccc(Br)c1	118.8	i	?	i	i	i
CC(C)=CC(=O)N(Cc1ccco1)C1CC1	nt	i	nt	nt	nt	nt
Cc1c(C(=O)Nc2ccc3nc(N4CCOCC4)sc3c2)oc2ccccc12	55	i	i	i	i	i
O=C(Nc1cccc(Cl)c1N1CCCCC1)c1ccc2c(c1)OCCO2	i	i	i	i	i	i
CC(C)CC(=O)N1CCC(c2nc3ccccc3o2)CC1	nt	i	nt	nt	nt	nt
C/C(=N\NC(=S)NCc1ccccc1)c1cccs1	i	40µM	i	i	?	i
